According to PubChem BioAssay (NCATS):
Where “and” joins values, the source holds several entries; their conditions need not be identical. Identical values can stand only once. Unmarked numbers belong to inactive results. Results filed as inconclusive are left out. Where a call stands in place of a potency, no number is given. Calls of active or inactive are those of the source. Unless noted, calls come from the whole dose curve; as a rule, active = well fitted curve in the direction sought with a large enough effect; inconclusive = small, poorly fitted or top-dose-only effect, or another doubt; inactive = no such curve, though single readings can be large; an effect the other way counts as inactive or inconclusive.

Tests used:
[1] = P-glycoprotein substrates identified in KB-3-1 adenocarcinoma cell line, qHTS therapeutic library screen (AID 1346986); note: nearly all actives have a fitted effect of over 60% in size;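 note: potency is the fitted concentration of half-maximal effect; potency is for cytotoxicity meaning loss of cell viability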
Method in brief: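 Viability read by CellTiter-Glo after 72 h compound exposure in dose-response of KB-3-1 and KB-8-5-11 (P-gp-high) cells. Hits needed AC50 < 10 uM, >50% maximum response and curve class -1.1 to -2.4. Cherry-picks retested ± tariquidar, including pcDNA/MDR-19 HEK-293 pair.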

[2] = P-glycoprotein substrates identified in KB-8-5-11 adenocarcinoma cell line, qHTS therapeutic library screen (AID 1346987); note: nearly all actives have a fitted effect of over 65% in size; note: potency is the fitted concentration of half-maximal effect; for activity change, negative = cytotoxicity: series mostly up to about 44 µM
Method in brief: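 Luminescence from CellTiter-Glo, read 5 min after addition, quantified survival of KB-8-5-11 (P-gp-overexpressing) cells exposed to compounds for 72 h. AC50 was derived from concentration-response curves.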

[3] = target: T1, Hexokinase-4 (Homo sapiens) + Glucokinase regulatory protein (Homo sapiens) (UniProt P35557+Q14397); test: qHTS assay for inhibitors of recombinant human GCK-GKRP interaction: Diaphorase-coupled assay (AID 743205)
T1 sequence (P35557 whole entry, looked up): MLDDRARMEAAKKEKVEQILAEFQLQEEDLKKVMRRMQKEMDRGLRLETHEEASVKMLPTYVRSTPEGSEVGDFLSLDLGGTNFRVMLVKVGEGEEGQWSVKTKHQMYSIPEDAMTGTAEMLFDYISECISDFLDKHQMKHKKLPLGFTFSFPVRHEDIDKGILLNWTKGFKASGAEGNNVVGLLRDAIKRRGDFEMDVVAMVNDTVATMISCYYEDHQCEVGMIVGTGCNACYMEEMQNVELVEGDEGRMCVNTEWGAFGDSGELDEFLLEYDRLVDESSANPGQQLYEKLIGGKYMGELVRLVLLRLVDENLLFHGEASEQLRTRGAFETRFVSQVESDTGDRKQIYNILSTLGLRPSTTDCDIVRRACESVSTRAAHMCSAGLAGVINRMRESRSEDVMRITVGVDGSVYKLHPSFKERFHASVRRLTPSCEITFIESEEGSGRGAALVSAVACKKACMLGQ
T1 sequence (Q14397 whole entry, looked up): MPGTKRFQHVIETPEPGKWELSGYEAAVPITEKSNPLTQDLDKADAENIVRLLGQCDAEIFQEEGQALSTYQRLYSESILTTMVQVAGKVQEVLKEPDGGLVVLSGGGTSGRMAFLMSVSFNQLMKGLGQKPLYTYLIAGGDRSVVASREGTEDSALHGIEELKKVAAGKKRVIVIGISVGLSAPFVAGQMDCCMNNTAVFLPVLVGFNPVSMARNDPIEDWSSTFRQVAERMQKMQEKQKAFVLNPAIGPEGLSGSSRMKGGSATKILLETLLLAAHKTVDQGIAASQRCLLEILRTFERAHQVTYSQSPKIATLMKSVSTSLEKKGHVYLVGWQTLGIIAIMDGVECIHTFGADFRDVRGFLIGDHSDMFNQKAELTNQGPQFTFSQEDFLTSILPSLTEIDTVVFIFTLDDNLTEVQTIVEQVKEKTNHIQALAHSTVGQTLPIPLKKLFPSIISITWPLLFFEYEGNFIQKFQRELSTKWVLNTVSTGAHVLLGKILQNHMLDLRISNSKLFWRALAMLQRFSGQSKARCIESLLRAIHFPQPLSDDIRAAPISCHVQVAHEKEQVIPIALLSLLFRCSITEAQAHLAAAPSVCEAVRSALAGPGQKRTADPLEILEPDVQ
Method in brief: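 Inhibitors of the GCK–GKRP complex relieve GKRP suppression of GCK, detected through a G6PDH–diaphorase cascade reducing resazurin. Human GST-GCK and FLAG-GKRP are used at 10 nM with 5 mM glucose and 0.4 mM ATP.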

[4] = target: T1, Hexokinase-4 (Homo sapiens) + Glucokinase regulatory protein (Homo sapiens); test: qHTS assay for inhibitors of recombinant human GCK-GKRP interaction: ADP-Glo assay (AID 743206)
Method in brief: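 Pin-transferred compounds meet a 15 nM GST-GCK/15 nM FLAG-GKRP/2 uM S6P mix (dispense concentrations). ATP is then added to 0.4 mM final with 5 mM glucose, and the reaction runs 60 min at room temperature. ADP is quantified luminescently.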

[5] = target: T1, Hexokinase-4 (Homo sapiens) + Glucokinase regulatory protein (Homo sapiens); test: qHTS assay for inhibitors of recombinant human GCK-GKRP interaction: HTRF assay (AID 743207)
Method in brief: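 Steps: dispense GCK–GKRP complex (5 nM each, GST- and FLAG-tagged) with 2 uM S6P; pin in compounds; add XL665/Eu-cryptate-labelled antibodies; incubate 60 min at room temperature; read time-resolved FRET at 665 and 615 nm.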

[6] = target: Atrial natriuretic peptide receptor 1 (Homo sapiens) (UniProt P16066); test: Natriuretic polypeptide receptor (hNpr1) antagonism - Pilot screen (AID 1347049; calls by dose curve;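 note: HEK293 cells with hNpr1 and GloSensor cGMP luciferase stimulated by 0.1 nM hNppA; agonist-evoked cGMP luminescence read 20 min after hNppA addition; series mostly up to about 58 µM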)
Sequence of Atrial natriuretic peptide receptor 1 (Homo sapiens) (P16066 whole entry, looked up): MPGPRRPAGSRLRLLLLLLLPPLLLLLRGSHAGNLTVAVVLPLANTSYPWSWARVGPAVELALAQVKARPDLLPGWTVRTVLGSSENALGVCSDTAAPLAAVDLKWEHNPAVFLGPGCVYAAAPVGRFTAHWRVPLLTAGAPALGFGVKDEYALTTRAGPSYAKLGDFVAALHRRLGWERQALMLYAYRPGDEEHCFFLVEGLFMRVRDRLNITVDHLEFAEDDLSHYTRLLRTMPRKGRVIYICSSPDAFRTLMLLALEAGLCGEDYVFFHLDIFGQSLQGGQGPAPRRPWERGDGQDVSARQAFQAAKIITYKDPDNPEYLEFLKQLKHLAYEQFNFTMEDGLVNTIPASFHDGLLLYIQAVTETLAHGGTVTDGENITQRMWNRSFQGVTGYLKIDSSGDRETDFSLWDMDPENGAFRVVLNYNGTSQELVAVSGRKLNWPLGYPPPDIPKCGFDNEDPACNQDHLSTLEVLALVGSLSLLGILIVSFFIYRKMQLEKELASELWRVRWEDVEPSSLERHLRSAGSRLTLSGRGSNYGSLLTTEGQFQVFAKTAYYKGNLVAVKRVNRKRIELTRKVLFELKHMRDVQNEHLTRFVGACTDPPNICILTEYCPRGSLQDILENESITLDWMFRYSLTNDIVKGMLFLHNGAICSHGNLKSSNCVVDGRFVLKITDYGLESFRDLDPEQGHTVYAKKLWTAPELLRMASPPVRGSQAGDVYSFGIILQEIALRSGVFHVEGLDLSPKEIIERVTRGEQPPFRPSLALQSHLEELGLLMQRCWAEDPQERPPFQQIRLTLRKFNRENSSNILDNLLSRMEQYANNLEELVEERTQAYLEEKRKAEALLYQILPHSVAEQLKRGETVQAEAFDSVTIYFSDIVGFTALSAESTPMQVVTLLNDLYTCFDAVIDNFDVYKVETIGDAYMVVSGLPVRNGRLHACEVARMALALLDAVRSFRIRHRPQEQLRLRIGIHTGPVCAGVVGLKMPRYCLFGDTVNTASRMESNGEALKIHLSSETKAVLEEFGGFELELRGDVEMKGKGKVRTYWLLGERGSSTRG
Method in brief: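 Receptor antagonism read as cGMP-dependent luminescence in hNpr1/pGS-40F HEK293 cells: pre-read after 30 min compound exposure, post-read 20 min after hNppA agonist at 0.1 nM final, all at room temperature, protected from light; A-71915 titration as control.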

[7] = target: Atrial natriuretic peptide receptor 2 (Homo sapiens) (UniProt P20594); test: Natriuretic polypeptide receptor (hNpr2) antagonism - Pilot subtype selectivity assay (AID 1347050; calls by dose curve)
Sequence of Atrial natriuretic peptide receptor 2 (Homo sapiens) (P20594 whole entry, looked up): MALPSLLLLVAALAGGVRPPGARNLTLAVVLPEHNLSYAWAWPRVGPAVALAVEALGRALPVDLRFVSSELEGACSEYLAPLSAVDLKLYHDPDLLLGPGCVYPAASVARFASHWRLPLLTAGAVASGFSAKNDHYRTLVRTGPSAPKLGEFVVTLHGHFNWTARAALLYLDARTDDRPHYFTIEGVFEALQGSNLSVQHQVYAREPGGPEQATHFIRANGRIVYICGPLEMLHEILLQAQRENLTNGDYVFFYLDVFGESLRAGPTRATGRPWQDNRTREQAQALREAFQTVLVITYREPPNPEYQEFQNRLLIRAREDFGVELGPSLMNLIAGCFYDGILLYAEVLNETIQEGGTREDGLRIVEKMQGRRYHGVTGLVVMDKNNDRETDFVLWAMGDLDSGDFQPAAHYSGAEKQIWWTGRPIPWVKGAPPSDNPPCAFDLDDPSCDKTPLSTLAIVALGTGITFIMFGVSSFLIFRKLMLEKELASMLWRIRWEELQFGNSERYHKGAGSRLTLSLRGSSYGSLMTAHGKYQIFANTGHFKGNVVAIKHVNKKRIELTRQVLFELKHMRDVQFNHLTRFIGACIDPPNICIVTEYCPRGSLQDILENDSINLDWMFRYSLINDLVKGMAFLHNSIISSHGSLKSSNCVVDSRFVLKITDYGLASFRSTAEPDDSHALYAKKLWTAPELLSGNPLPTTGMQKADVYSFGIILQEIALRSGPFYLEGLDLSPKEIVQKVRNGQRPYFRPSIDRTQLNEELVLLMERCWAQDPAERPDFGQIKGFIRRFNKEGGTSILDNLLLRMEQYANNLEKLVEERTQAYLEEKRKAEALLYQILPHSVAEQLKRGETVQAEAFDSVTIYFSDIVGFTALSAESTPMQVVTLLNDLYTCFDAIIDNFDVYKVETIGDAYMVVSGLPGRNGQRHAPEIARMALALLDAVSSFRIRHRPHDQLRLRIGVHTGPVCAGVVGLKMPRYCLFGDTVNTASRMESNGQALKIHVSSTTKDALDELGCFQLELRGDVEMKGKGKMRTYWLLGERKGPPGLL
Method in brief: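 Antagonist mode: compounds (LOPAC1280, seven 1:5 dilutions) added 30 min before 1 nM hNppC stimulation of hNpr2-HEK293 cGMP-sensor cells; luminescence read before and 20 min after agonist at ambient temperature.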

[8] = target: Parathyroid hormone/parathyroid hormone-related peptide receptor (Homo sapiens) (UniProt Q03431); test: qHTS for PTHR1 Agonists: Optimization Screen against the NCGC LOPAC library (AID 1347079);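 note: GloSensor cAMP luminescence in HEK-293 GP2 cells expressing human PTHR1 with IBMX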
Sequence of Parathyroid hormone/parathyroid hormone-related peptide receptor (Homo sapiens) (Q03431 whole entry, looked up): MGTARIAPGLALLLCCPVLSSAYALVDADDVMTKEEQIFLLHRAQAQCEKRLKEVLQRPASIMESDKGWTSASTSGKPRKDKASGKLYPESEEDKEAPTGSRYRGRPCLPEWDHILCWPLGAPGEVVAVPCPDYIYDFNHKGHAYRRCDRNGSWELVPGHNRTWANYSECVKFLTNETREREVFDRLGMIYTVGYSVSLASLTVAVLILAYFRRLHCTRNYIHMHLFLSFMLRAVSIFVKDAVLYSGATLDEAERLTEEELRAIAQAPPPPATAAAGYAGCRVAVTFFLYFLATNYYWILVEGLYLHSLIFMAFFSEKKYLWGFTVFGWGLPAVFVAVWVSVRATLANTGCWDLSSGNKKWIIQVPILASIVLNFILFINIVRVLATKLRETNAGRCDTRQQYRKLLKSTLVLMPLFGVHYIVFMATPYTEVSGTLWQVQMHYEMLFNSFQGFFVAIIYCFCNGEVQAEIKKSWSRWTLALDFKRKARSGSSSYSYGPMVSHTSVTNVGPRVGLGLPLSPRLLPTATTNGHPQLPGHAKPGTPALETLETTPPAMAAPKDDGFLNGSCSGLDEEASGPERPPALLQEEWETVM
Method in brief: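 HEK-293 GP2 cells, PTHR1 + GloSensor cAMP; 3000 cells/well, o/n. Luciferin + IBMX 0.5mM each (stock), 1 hr 37C. Cpd titration, 1 hr 37C. Lum after 15 min RT. Ctrl M-PTH(1-15) top 10uM.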

[9] = qHTS Assay for Identifying Gametocytocidal Compounds (AID 743244);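 note: actives lower the fluorescent signal which means gametocytes are killed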; settings: P. falciparum 3D7 stage III-V gametocytes, alamarBlue, 72 h; max response: active compounds read low
Method in brief: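 P. falciparum 3D7 stage III–V gametocytes (20,000 cells/well) were exposed to compounds for 72 h at 37 °C, 5% CO2. AlamarBlue was then added for 24 h; decreased resorufin fluorescence (Ex 525/Em 598 nm) indicated loss of viability.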

## CC(=O)OC1C(O)CC2(C)C(CCC3(C)C2CC=C2C4C5(CCC(CO[C@@H]6O[C@H](CO)[C@@H](O)[C@H](O)[C@H]6O)(OC5=O)C4(C)O)C(O)CC23C)C1(C)C (stereo partly specified)
[1]
  Potency: inactive
[2]
  Potency: inactive

## CC1OC(=O)C[C@@H]2C(C(=O)O)=CO[C@@H](O[C@H]3O[C@H](CO)[C@@H](O)[C@H](O)[C@H]3O)[C@H]12 (stereo partly specified)
[1]
  Potency: inactive
[2]
  Potency: inactive

## C[C@H]1CC[C@@]2(OC1)O[C@H]1CC3[C@@H]4CC[C@@H]5C[C@@H](O[C@@H]6O[C@H](CO)[C@@H](O[C@@H]7O[C@H](CO[C@@H]8OC[C@@H](O)[C@H](O)[C@H]8O)[C@@H](O[C@@H]8O[C@H](CO)[C@H](O)[C@H](O)[C@H]8O)[C@H](O)[C@H]7O)[C@H](O)[C@H]6O)CC[C@]5(C)C4CC[C@]3(C)[C@H]1[C@@H]2C (stereo partly specified)
[1]
  outcome: inactive [at 9.29 µM]
[2]
  activity change, negative = cytotoxicity: 3.95% [at 9.29 µM]

## CCNC(=O)C#Cc1ccc2c(C(=Nc3ccc(CN(C)C)cc3)c3ccccc3)c(O)[nH]c2c1
[1]
  Potency: 0.0517 µM (active)
[2]
  Potency: 0.651 µM (active)

## C[C@H](Nc1cc2c(-c3ccc4c(c3)OCO4)noc2cn1)c1ccccc1
[1]
  Potency: inactive
[2]
  Potency: inactive

## CC1(C)CC[C@]2(C(=O)O[C@@H]3O[C@H](CO)[C@@H](O)[C@H](O)[C@H]3O)CC[C@]3(C)C(=CCC4[C@@]5(C)CC[C@H](O[C@@H]6O[C@H](C(=O)O)[C@H](O)[C@H](O)[C@H]6O)C(C)(C)C5CC[C@]43C)[C@@H]2C1 (stereo partly specified)
[1]
  Potency: inactive
[2]
  Potency: inactive

## COc1cccc(CN(C(=O)CC(C)(C)C)[C@H]2C[C@H](C(=O)N3CCNCC3)N(Cc3ccc4c(c3)OCO4)C2)c1
[1]
  Potency: inactive
[2]
  Potency: inactive

## Cc1cn2cc(C(=O)N(C)CCO)cc(NC3CCOc4cccc(C)c43)c2n1 (stereo unspecified)
[1]
  Potency: inactive
[2]
  Potency: inactive

## N#Cc1ccnc(Nc2cc(C3CCN(C4COC4)CC3)cc(N3CCC(F)(F)C3)n2)c1
[1]
  Potency: 6.51 µM (active)
[2]
  Potency: 16.4 µM (active)

## C=C1CC[C@@H]2[C@](C)(CO)[C@H](O)CC[C@@]2(C)[C@@H]1C/C=C1/C(=O)OCC1OC(=O)/C(=C/CO)C(O)C[C@@H]1C(=C)CC[C@@H]2[C@](C)(CO)[C@H](O)CC[C@]21C (stereo partly specified)
[1]
  Potency: inactive
[2]
  Potency: inactive

## COc1cc(O)cc(/C=C/c2cccc(O)c2)c1
[1]
  Potency: inactive
[2]
  Potency: inactive

## O=C1NC(=O)C(c2cnc3ccccn23)=C1c1cn2c3c(cc(F)cc13)CN(C(=O)N1CCCCC1)CC2
[1]
  Potency: 5.8 µM (active)
[2]
  Potency: 16.4 µM (active)

## CO[C@H]1O[C@@H]2O[C@@]3(C)CCC4[C@H](C)CCC([C@H]1C)[C@]42OO3 (stereo partly specified)
[1]
  Potency: inactive
[2]
  Potency: inactive

## O=C(c1cc(Cc2n[nH]c(=O)c3ccccc23)ccc1F)N1CCCNCC1
[1]
  Potency: inactive
[2]
  Potency: inactive

## CC#CCn1c(N2CCCC(N)C2)nc2c1c(=O)n(Cc1nc(C)c3ccccc3n1)c(=O)n2C (stereo unspecified)
[1]
  Potency: inactive
[2]
  Potency: inactive

## CC/C(C)=C/C(=O)OC1C(OC2(C)CCC3C(C4C(C)CCC42)C3(C)C)OC(C)C(O)C1O (stereo unspecified)
[1]
  Potency: inactive
[2]
  Potency: inactive

## C=C1C(=O)OC2CC3(C)C(O)C(=O)C=C(C)C3CC12 (stereo unspecified)
[1]
  Potency: inactive
[2]
  Potency: inactive

## C=C1CC[C@@H](O)[C@]2(C)CC[C@H]3C(=C)C(=O)O[C@@H]3[C@@H]12
[1]
  Potency: inactive
[2]
  Potency: inactive

## NCCCC(=O)O
[3]
  outcome: inactive
[4]
  outcome: inactive
[5]
  outcome: inactive
[6]
  outcome: inactive
[7]
  Potency: inactive
[8]
  outcome: inactive

## CC(=O)O[C@H]1CC[C@@]2(C)C(=CC[C@H]3[C@@H]4CC[C@H](C(C)=O)[C@@]4(C)CC[C@@H]32)C1
[9]
  max response: 3.94%
[2]
  Potency: inactive

## O=P(O)(O)C(Sc1ccc(Cl)cc1)P(=O)(O)O
[9]
  max response: 17.7%
[2]
  Potency: inactive

## O=C[C@H](O)[C@@H](O)[C@H](O)[C@H](O)CO
[9]
  max response: -1.25%
[2]
  Potency: inactive

## CCOC(=O)Cc1cccc(-c2cc(CCCCCCc3ccc(O[C@H]4O[C@H](COC(C)=O)[C@@H](OC(C)=O)[C@H](OC(C)=O)[C@@H]4OC(C)=O)c(-c4cccc(CC(=O)OCC)c4)c3)ccc2O[C@H]2O[C@H](COC(C)=O)[C@@H](OC(C)=O)[C@H](OC(C)=O)[C@@H]2OC(C)=O)c1
[9]
  max response: -24.7%
[2]
  Potency: inactive

## CCCCCCCCCCCCCCCC(=O)OC[C@@H](COP(=O)([O-])OCC[N+](C)(C)C)OC(=O)CCCCCCCCCCCCCCC
[9]
  max response: 1.44%
[2]
  Potency: inactive

## CC(CN(C)C)CN1c2ccccc2S(=O)(=O)c2ccccc21 (stereo unspecified)
[9]
  max response: -15.2%
[2]
  Potency: inactive

## NCCCC[C@H](NC(=O)[C@@H]1CCCN1C(=O)[C@@H]1CSSC[C@H](N)C(=O)N[C@@H](Cc2ccc(O)cc2)C(=O)N[C@@H](Cc2ccccc2)C(=O)N[C@@H](CCC(N)=O)C(=O)N[C@@H](CC(N)=O)C(=O)N1)C(=O)NCC(N)=O
[9]
  max response: -14.9% and -14.7%
[2]
  Potency: inactive
